In PubChem BioAssay:
The source made the active and inactive calls. Unless noted, no rule for the calls is given here.

Assays:
[1] = A549 cell viability effects, profiling panel, calcein-AM fluorescence, 48 h, basal (AID 1162); settings: higher = more signal; also: test concentration not given here
[2] = adipocyte viability effects, profiling panel, cell-based, 3T3-L1 adipocytes, calcein-AM fluorescence, 48 h, basal (AID 1163); settings: 3T3-L1 adipocytes viability, higher = more signal; also: test concentration not given here
[3] = HepG2 cell viability effects, profiling panel, calcein-AM fluorescence, 48 h, basal (AID 1164); settings: higher = more signal; also: test concentration not given here
[4] = MM1S cell viability effects, profiling panel, calcein-AM fluorescence, 48 h, basal (AID 1165); settings: higher = more signal;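 also: viability of MM1S multiple myeloma cells under basal unstimulated conditions; test concentration not given here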
[5] = basal RPMI8226 viability, no added stimulus, profiling panel, cell-based, calcein-AM fluorescence, 48 h, PK04 Diversity Set (AID 1166); settings: RPMI8226 myeloma viability, higher = more signal;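 also: cells grown under basal conditions without added stimulus; test concentration not given here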
[6] = basal HepG2 mitochondrial membrane potential changes, profiling panel, cell-based, JC-1 fluorescence, 24 h, 100 nL compound (AID 1167); settings: higher = more signal; also: test concentration not given here
[7] = basal 3T3-L1 adipocyte mitochondrial potential changes, profiling panel, cell-based, JC-1 fluorescence, 3T3-L1 adipocytes, 24 h, 100 nL compound (AID 1168); settings: JC-1 mitochondrial fluorescence, higher = more signal, called active from +8 up or from −8 down; also: test concentration not given here
[8] = basal RPMI8226 mitochondrial membrane potential changes, profiling panel, cell-based, JC-1 fluorescence, 24 h, 100 nL compound (AID 1169); settings: RPMI8226 myeloma, JC-1 mitochondrial potential fluorescence, higher = more signal; also: test concentration not given here
[9] = basal MM1S mitochondrial membrane potential changes, profiling panel, cell-based, JC-1 fluorescence, 24 h, 100 nL compound (AID 1170); settings: higher = more signal; also: test concentration not given here
[10] = A549 lung cancer cell viability effects, profiling panel, resazurin fluorescence, 24 h, PK04 Diversity Set (AID 1171); settings: higher = more signal, called active from +8 up or from −8 down; also: test concentration not given here
[11] = HepG2 liver cancer cell viability effects, profiling panel, resazurin fluorescence, 24 h, PK04 Diversity Set (AID 1172); settings: higher = more signal; also: test concentration not given here
[12] = basal S. cerevisiae growth modulation, no modifier, primary screen, OD600, strain BY4716, 24 h, basal condition (AID 1173); settings: OD600, 24 h, higher = more signal, called active from +8 up or from −8 down
[13] = MM1S myeloma cell viability, profiling panel, resazurin fluorescence, basal, 24 h, PK04 Diversity Set (AID 1174); settings: higher = more signal, called active from +8 up or from −8 down;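 also: MM1S multiple myeloma cell line; test concentration not given here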
[14] = target: Dihydroorotate dehydrogenase (quinone), mitochondrial (Plasmodium falciparum (isolate 3D7)) (UniProt Q08210); assay: PfDHODH enzyme inhibitors, primary screen, biochemical, C-terminal His tag, absorbance 600 nm (AID 1175); settings: DCIP absorbance 600 nm, higher = more signal, called active from +8 up or from −8 down;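 also: recombinant parasite enzyme with a five histidine tag at its C terminus; test concentration not given here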
Dihydroorotate dehydrogenase (quinone), mitochondrial (Plasmodium falciparum (isolate 3D7)), sequence (Q08210 whole entry, looked up): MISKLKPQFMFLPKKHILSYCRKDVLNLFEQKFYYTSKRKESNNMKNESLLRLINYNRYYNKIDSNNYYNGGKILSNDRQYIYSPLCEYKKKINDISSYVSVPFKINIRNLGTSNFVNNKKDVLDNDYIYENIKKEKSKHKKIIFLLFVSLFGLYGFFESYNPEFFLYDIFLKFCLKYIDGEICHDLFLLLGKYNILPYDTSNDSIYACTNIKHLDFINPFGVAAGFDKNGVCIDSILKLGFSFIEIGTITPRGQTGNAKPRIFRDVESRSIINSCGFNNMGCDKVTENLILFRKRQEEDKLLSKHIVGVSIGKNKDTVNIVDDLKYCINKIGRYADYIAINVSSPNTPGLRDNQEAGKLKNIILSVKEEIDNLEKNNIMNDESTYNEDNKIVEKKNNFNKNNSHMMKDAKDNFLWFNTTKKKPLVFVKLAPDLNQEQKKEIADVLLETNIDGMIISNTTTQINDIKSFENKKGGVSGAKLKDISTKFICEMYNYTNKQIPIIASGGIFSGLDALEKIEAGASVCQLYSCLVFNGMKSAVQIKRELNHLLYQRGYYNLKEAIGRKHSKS

[15] = P. aeruginosa biofilm formation inhibitors, primary screen, strain PAO1, LB-PBS medium, absorbance 600 nm (AID 1176); also: test concentration not given here; settings: P. aeruginosa PAO1 growth/biofilm, A600, 12 h; higher = more signal
[16] = S. cerevisiae RM11-1a growth modifiers, primary screen, strain RM11-1a, OD600, basal, 24 h (AID 1177); settings: OD600, 24 h, higher = more signal, called active from +8 up or from −8 down;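 also: cultures grown under basal conditions with no added stressor; test concentration not given here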
[17] = E. coli acrAB mutant growth effects, primary screen, E. coli filamentation inducers, strain DRC39, OD650, 24 h (AID 1178); settings: higher = more signal, called active from +8 up or from −8 down;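 also: growth measured as culture turbidity by optical density at 650 nm; test concentration not given here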
[18] = E. coli acrAB mutant growth effects, primary screen, E. coli filamentation inducers, strain DRC39, OD650, 48 h (AID 1179);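 also: screen aims at cell division blockers that make cells filament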; settings: E. coli DRC39 delta-acrAB growth, higher = more signal, called active from +8 up or from −8 down
[19] = RPMI8226 myeloma cell viability, profiling panel, resazurin fluorescence, basal, 24 h, PK04 Diversity Set (AID 1180); settings: higher = more signal;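 also: RPMI8826 multiple myeloma cell line at 5000 cells per well; test concentration not given here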
[20] = target: E3 ubiquitin-protein ligase XIAP (Homo sapiens) (UniProt P98170); assay: XIAP binders, primary screen, biophysical, small-molecule microarray, fluorescence 635 nm (AID 1181); settings: small-molecule microarray binding, higher = more signal;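 also: score merges 667 nm emission and signal to noise over triplicate slides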
E3 ubiquitin-protein ligase XIAP (Homo sapiens), sequence (P98170 whole entry, looked up): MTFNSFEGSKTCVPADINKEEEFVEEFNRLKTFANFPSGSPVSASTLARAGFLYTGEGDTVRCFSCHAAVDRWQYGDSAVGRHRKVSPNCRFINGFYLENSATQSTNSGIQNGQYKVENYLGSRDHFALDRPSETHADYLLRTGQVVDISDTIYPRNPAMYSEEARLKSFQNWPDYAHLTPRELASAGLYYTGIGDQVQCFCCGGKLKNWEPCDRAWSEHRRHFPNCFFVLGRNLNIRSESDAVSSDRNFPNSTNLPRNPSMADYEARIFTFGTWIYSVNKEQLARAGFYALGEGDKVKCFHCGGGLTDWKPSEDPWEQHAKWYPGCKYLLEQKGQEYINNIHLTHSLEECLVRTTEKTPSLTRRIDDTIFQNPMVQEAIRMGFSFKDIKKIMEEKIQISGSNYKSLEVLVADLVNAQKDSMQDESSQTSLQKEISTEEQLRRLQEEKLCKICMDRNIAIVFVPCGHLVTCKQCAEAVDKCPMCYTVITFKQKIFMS

Structure (SMILES): C[C@@H](c1ccccc1)N1C(=O)[C@H]2[C@H]3[C@H](O)[C@H](O)CC(=NO[C@@H]4O[C@H](CO)[C@@H](O)[C@H](O)[C@H]4O)[C@H]3CC[C@H]2C1=O
- z-score [1]: -0.306
- z-score [2]: 0.221
- z-score [3]: -0.492
- z-score [4]: 0.254
- z-score [5]: -0.599
- z-score [6]: -0.364
- z-score [7]: -0.507 (inactive)
- z-score [8]: 0.0338
- z-score [9]: -0.15
- z-score [10]: -0.154 (inactive)
- z-score [11]: -0.495
- z-score [12]: 0.561 (inactive)
- z-score [13]: 0.174 (inactive)
- composite z-score [14]: -0.28 (inactive)
- z-score [15]: 0.389 (inactive)
- z-score [16]: 0.0857 (inactive)
- z-score [17]: -0.837 (inactive)
- z-score [18]: 0.11 (inactive)
- z-score [19]: 0.577
- composite z-score [20]: 0.057

Structure (SMILES): O=C(NN=C1C[C@@H](O)[C@@H](O)[C@@H]2[C@@H]3C(=O)N(C4CCCCC4)C(=O)[C@@H]3CC[C@@H]12)OCc1ccccc1
- z-score [1]: 0.225
- z-score [2]: 0.487
- z-score [3]: 0.621
- z-score [4]: 0.495
- z-score [5]: -0.697
- z-score [6]: -0.502
- z-score [7]: -0.247 (inactive)
- z-score [8]: -0.369
- z-score [9]: -0.309
- z-score [10]: -0.24 (inactive)
- z-score [11]: -0.141
- z-score [12]: -0.922 (inactive)
- z-score [13]: -0.0864 (inactive)
- composite z-score [14]: -0.223 (inactive)
- z-score [15]: -0.814 (inactive)
- z-score [16]: 0.0487 (inactive)
- z-score [17]: 0.193 (inactive)
- z-score [18]: 0.332 (inactive)
- z-score [19]: -0.678
- composite z-score [20]: -0.505

Structure (SMILES): CCOC(=O)[C@H](CC(C)C)NC(=O)CCC1CC(OC(=O)NCc2ccc3c(c2)OCO3)CC2(CCCC(COC(=O)NCCCN3CCCC3=O)O2)O1 (stereo not given in full)
- z-score [1]: 0.526
- z-score [2]: -0.268
- z-score [3]: -0.106
- z-score [4]: -0.181
- z-score [5]: 0.514
- z-score [6]: 0.553
- z-score [7]: 0.875 (inactive)
- z-score [8]: -0.838
- z-score [9]: -0.328
- z-score [10]: 0.142 (inactive)
- z-score [11]: 0.217
- z-score [12]: -1.17 (inactive)
- z-score [13]: 0.595 (inactive)
- composite z-score [14]: -1.42 (inactive)
- z-score [15]: 0.38 (inactive)
- z-score [16]: 0.564 (inactive)
- z-score [17]: 0.877 (inactive)
- z-score [18]: 0.0512 (inactive)
- z-score [19]: 1.24
- composite z-score [20]: -0.145

Structure (SMILES): CON=C[C@@H](NS(=O)(=O)c1ccc(C)cc1)[C@H](C)C=CCC(=O)OC
- z-score [1]: 1.19
- z-score [2]: -0.951
- z-score [3]: 0.244
- z-score [4]: 0.561
- z-score [5]: 0.226
- z-score [6]: 0.271
- z-score [7]: -0.95 (inactive)
- z-score [8]: -0.0325
- z-score [9]: 0.0264
- z-score [10]: -0.262 (inactive)
- z-score [11]: 0.27
- z-score [12]: -0.146 (inactive)
- z-score [13]: -0.548 (inactive)
- composite z-score [14]: 0.244 (inactive)
- z-score [15]: -0.291 (inactive)
- z-score [16]: 0.475 (inactive)
- z-score [17]: 0.717 (inactive)
- z-score [18]: -0.761 (inactive)
- z-score [19]: -0.484
- composite z-score [20]: -0.0773

Structure (SMILES): CCOC(=O)[C@H](Cc1ccccc1)NC(=O)CCC1CC(OC(=O)NCc2cccc3ccccc23)CC2(CCCC(COC(=O)NCC(c3ccccc3)c3ccccc3)O2)O1 (stereo not given in full)
- z-score [1]: 1.15
- z-score [2]: -0.0155
- z-score [3]: -0.808
- z-score [4]: -3.22
- z-score [5]: 0.632
- z-score [6]: 0.353
- z-score [7]: -0.151 (inactive)
- z-score [8]: -0.107
- z-score [9]: -0.886
- z-score [10]: 1.36 (inactive)
- z-score [11]: 0.812
- z-score [12]: -0.38 (inactive)
- z-score [13]: 0.923 (inactive)
- composite z-score [14]: -0.305 (inactive)
- z-score [15]: -0.163 (inactive)
- z-score [16]: -0.714 (inactive)
- z-score [17]: -0.371 (inactive)
- z-score [18]: -0.661 (inactive)
- z-score [19]: 1.27
- composite z-score [20]: 0.0655

Structure (SMILES): COc1cc(O)c(C(=O)C=Cc2ccc3c(c2)OCO3)c(OC)c1
- z-score [1]: -0.553
- z-score [2]: 0.154
- z-score [3]: -0.932
- z-score [4]: -1.62
- z-score [5]: -1.36
- z-score [6]: -0.591
- z-score [7]: -0.646 (inactive)
- z-score [8]: -0.23
- z-score [9]: -0.533
- z-score [10]: 0.0731 (inactive)
- z-score [11]: 0.0215
- z-score [12]: 1.12 (inactive)
- z-score [13]: -0.307 (inactive)
- composite z-score [14]: 1.06 (inactive)
- z-score [15]: 1.2 (inactive)
- z-score [16]: 2.31 (inactive)
- z-score [17]: -0.45 (inactive)
- z-score [18]: -1.04 (inactive)
- z-score [19]: -0.144
- composite z-score [20]: 0.215

Structure (SMILES): CC(CCN1CCCCc2nc(C)c(C)cc21)=NOC[C@@H](C)[C@H](OCc1ccccc1)C(C)C
- z-score [1]: 0.139
- z-score [2]: 0.588
- z-score [3]: 1.39
- z-score [4]: -1.5
- z-score [5]: 0.327
- z-score [6]: -0.728
- z-score [7]: 0.155 (inactive)
- z-score [8]: 0.0506
- z-score [9]: -1.06
- z-score [10]: -0.472 (inactive)
- z-score [11]: -0.345
- z-score [12]: -2.36 (inactive)
- z-score [13]: -0.13 (inactive)
- composite z-score [14]: -1.46 (inactive)
- z-score [15]: 0.147 (inactive)
- z-score [16]: -2.61 (inactive)
- z-score [17]: -1.22 (inactive)
- z-score [18]: 0.0039 (inactive)
- z-score [19]: 0.0342
- composite z-score [20]: 0.0153

Structure (SMILES): CC(=O)O[C@H]1C2=CO[C@H](C)[C@H]3[C@H]4C5=C([C@H](O)[C@H]6O[C@H]6C5=O)[C@H](OC4C)[C@@]23C(=O)[C@@H]2O[C@@H]21 (stereo not given in full)
- z-score [1]: -1.7
- z-score [2]: -0.827
- z-score [3]: -3.46
- z-score [4]: -3.43
- z-score [5]: -3.37
- z-score [6]: -3
- z-score [7]: 0.12 (inactive)
- z-score [8]: -0.871
- z-score [9]: -2.88
- z-score [10]: -2.43 (inactive)
- z-score [11]: -1.75
- z-score [12]: 0.0895 (inactive)
- z-score [13]: -4.88 (inactive)
- composite z-score [14]: -0.219 (inactive)
- z-score [15]: 1.09 (inactive)
- z-score [16]: -0.464 (inactive)
- z-score [17]: -0.262 (inactive)
- z-score [18]: -0.267 (inactive)
- z-score [19]: -3.5
- composite z-score [20]: -0.266

Structure (SMILES): Cc1cc2c(nc1C)CCCCN2CC(C)ON=C[C@@H](C)[C@H](OCc1ccccc1)C(C)C (stereo not given in full)
- z-score [1]: -0.672
- z-score [2]: -0.44
- z-score [3]: -1.27
- z-score [4]: -2.94
- z-score [5]: -3.77
- z-score [6]: -1.91
- z-score [7]: -1.4 (inactive)
- z-score [8]: -0.262
- z-score [9]: 0.034
- z-score [10]: 4.05 (inactive)
- z-score [11]: 1.48
- z-score [12]: -5.49 (inactive)
- z-score [13]: 0.674 (inactive)
- composite z-score [14]: -0.983 (inactive)
- z-score [15]: 0.675 (inactive)
- z-score [16]: -1.02 (inactive)
- z-score [17]: -0.152 (inactive)
- z-score [18]: -0.4 (inactive)
- z-score [19]: 1.4
- composite z-score [20]: 0.0856
